Test results from PubChem BioAssay (Tox21).
Values joined by “and” are separate entries in the source; they are usually repeats but may differ in a detail not shown here. Identical values can stand only once. Records with an inconclusive call do not appear. Entries that show only a call come without a potency. A number with no mark means an inactive call. Active and inactive are the calls of the source. The call rests on the fitted dose curve; in most records, active means well fitted cell-killing curve with a large enough effect in the repeat runs; inconclusive means weak or mixed curves, or effect the other way; inactive means flat fitted curve, though single readings scatter.
Potency means the concentration at half of the fitted maximal effect.

Assay: Caspase-3/7 induction in HepG2 cells by small molecules, qHTS cell viability counter screen (AID 1346981); further: nearly all actives have a fitted effect of over 30% in size
Settings: CellTiter-Fluor fluorescence, 17 h; series mostly up to 92.4 µM; activity change, negative = cytotoxicity: at the top concentration
Excerpt: U.S. Tox21 Program National Center for Advancing Translational Sciences [NCATS] NIH Chemical Genomics Center [NCGC] U.S. Environmental Protection Agency [EPA] National Institutes of Environmental Health Sciences [NIEHS] National Toxicology Program [NTP] U.S. Food and Drug Administration [FDA] Tox21 Assay Overview: Apoptosis is a process of programmed cell death and plays a central role in the development of multicellular organisms. It is a highly regulated process and induces cell death by activating caspases, which are the members of cysteine aspartic acid-specific protease (caspase) family. Caspases involved in apoptosis are classified by their mechanism of action as initiator caspases (caspase-2, -8, -9 and -10) and executioner caspases (caspase-3, -6, and -7). Inhibition of apoptosis results in number of cancers, autoimmune diseases, inflammatory diseases and viral infection. To identify small molecule compounds that induce apoptosis, a homogeneous, luminescent Caspase-Glo 3/7 assay was used. Wild type HepG2 cells were used to screen Tox21 libraries for identifying caspase-3/7 activity inducers. Also cytotoxicity of the compounds was tested in parallel by measuring the cell viability using CellTiter-Fluor assay system in the same wells.
Tox21 Assay Protocol Summary: HepG2 cells were dispensed at 2,000 per well in 5uL of culture medium into white solid bottom 1536-well plates (Corning Life Sciences, Corning, NY) using a Multidrop Combi (Thermo Scientific, Waltham, MA) dispenser. The assay plates were incubated at 37 C and 5% CO2 for 5hr, and then 23nL of compounds dissolved in DMSO and positive control were transferred using a Pintool station ([…], San Diego, CA). The assay plates were incubated at 37C and 5% CO2 for 17hr. For cytotoxicity read, after 16hr incubation at 37C, 1uL CellTiter-Fluor reagent (Promega Corporation, Madison, WI) was added to each well of the assay plates using Flying Reagent Dispenser (FRD, Aurora Discovery, San Diego, CA). After 1hr incubation at 37C and 5% CO2, the fluorescence signal was quantified using a ViewLux plate reader (PerkinElmer, Shelton, CT).
For `CC(=O)O[C@]1(C(C)=O)CC[C@H]2[C@@H]3C=C(Cl)C4=CC(=O)[C@@H]5C[C@@H]5[C@]4(C)[C@H]3CC[C@@]21C`, the “activity change, negative = cytotoxicity” value was 0.986% [at 42.5 µM]. In the case of `CCCCNS(=O)(=O)c1ccccc1`, the “activity change, negative = cytotoxicity” value is reported as -1.67%. For `C[C@]12CC[C@H]3[C@@H](CCC4=CC(=O)CC[C@@]43C)[C@@H]1CC[C@@H]2C(=O)CO`, the Potency was “inactive”. With `Cc1cccc([N+](=O)[O-])c1C` the Potency was “inactive”. With `CC(C)CC(C)(O)C#CC(C)(O)CC(C)C` (stereo not given) the “activity change, negative = cytotoxicity” value was -1.75%. For `C=C(C)C1CC=C(C)CC1` (stereo not given), the Potency was “inactive”. In the case of `CCC(C)c1ccccc1O` (stereo not given), the Potency is reported as “inactive”. In the case of `Cc1ccc(C)c(O)c1C`, the Potency is reported as “inactive”. In the case of `C[C@]12CCC(=O)C=C1CC[C@@H]1[C@@H]2C(=O)C[C@@]2(C)[C@H]1CC[C@]2(O)C(=O)CO`, the Potency is reported as “inactive”. For `O=c1oc(=O)c2cc3c(=O)oc(=O)c3cc12`, the Potency was “inactive”. With `CC(C)OC=O` the Potency was “inactive”. In the case of `O=Cc1ccccc1O`, the “activity change, negative = cytotoxicity” value is reported as 4.67%. In the case of `C/C=C/C(=O)O`, the “activity change, negative = cytotoxicity” value is reported as 5.13%. For `CC1=CC2C3CC(C=C3C)C2C1` (stereo not given), the Potency was “inactive”. For `CN(C)c1nc(N(C)C)nc(N(C)C)n1`, the Potency was “inactive”. In the case of `Nc1ccc(S(=O)(=O)Nc2cnc3ccccc3n2)cc1`, the Potency is reported as “inactive”. With `OC1CCCCCCCCCCC1` the Potency was “inactive”. For `Cn1cnc([N+](=O)[O-])c1Sc1ncnc2nc[nH]c12`, the Potency was 48.2 µM (active). With `Nc1ccc(Nc2ccccc2)cc1` the Potency was 42.8 µM (active) and 34.4 µM (active) and 48.6 µM (active). With `COC(=O)c1ccccc1` the Potency was “inactive”. With `COc1c(Cl)c(Cl)c(Cl)c(Cl)c1Cl` the Potency was “inactive”. With `COC(C)COC(C)COC(C)CO` (stereo not given) the Potency was “inactive”. With `CN1C(C(=O)Nc2ccccn2)=C(O)c2ccccc2S1(=O)=O` the Potency was “inactive”. With `COC(=O)Nc1nc2ccc(S(=O)c3ccccc3)cc2[nH]1` (stereo not given) the Potency was “inactive”. For `CCCCCCCCCC(=O)OC`, the Potency was “inactive”. For `CCCCC/C=C/C=C/C=O`, the Potency was “inactive”. In the case of `O=[N+]([O-])c1ccc2c(c1)Cc1ccccc1-2`, the Potency is reported as “inactive”. In the case of `CN(C)C(=N)N=C(N)N`, the “activity change, negative = cytotoxicity” value is reported as 1.19% [at 42.5 µM]. In the case of `CC(C)=CCCC(C)CCO` (stereo not given), the Potency is reported as “inactive”. For `Cc1ncc[nH]1`, the Potency was “inactive”. In the case of `CCCCCCCCCCCO`, the “activity change, negative = cytotoxicity” value is reported as -6.57%. With `COc1ccccc1/C=C/C=O` the Potency was “inactive”. For `C=CC(C)(CCC=C(C)C)OC(C)=O` (stereo not given), the “activity change, negative = cytotoxicity” value was -1.05%. With `CNCCCC12CCC(c3ccccc31)c1ccccc12` the Potency was 61.1 µM (active). For `Nc1ncnc2nc[nH]c12`, the Potency was “inactive”. For `C#C[C@]1(O)CC[C@H]2[C@@H]3CCC4=Cc5oncc5C[C@]4(C)[C@H]3CC[C@@]21C`, the “activity change, negative = cytotoxicity” value was -1.93% [at 42.5 µM]. With `Cc1c(OCC(F)(F)F)ccnc1CS(=O)c1nc2ccccc2[nH]1` (stereo not given) the Potency was “inactive”. For `CC(=O)c1ccccn1`, the “activity change, negative = cytotoxicity” value was -1.34%. With `O=C(COc1ccc(Cl)cc1)N1CCN(Cc2ccc3c(c2)OCO3)CC1` the “activity change, negative = cytotoxicity” value was -5.46% [at 42.5 µM]. For `CN(C)CCN(Cc1cccs1)c1ccccn1`, the Potency was “inactive”.
